Data from PubChem BioAssay.
Inconclusive results are not listed. Calls of active or inactive are those of the source.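 The calls were made as follows, unless noted: active = differentiation response of at least 50%, scaled between solvent and reference control, from cells with both markers; inactive = the rest.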

Legend:
[1] = yeast TOR pathway RPL19A-GFP modulators, primary screen, cell-based, S. cerevisiae, multiplex flow cytometry (AID 1862; in the data active = percent of DMSO control GFP below about 86%;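 also: lower values mimic rapamycin by blocking the RPL19A rise seen in DMSO cells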); settings: S. cerevisiae RPL19A-GFP strain, flow cytometry fluorescence, 3 h; at 10 µM; stronger effect = lower value
[2] = modulators of MEP2-GFP levels in yeast, primary screen, S. cerevisiae, multiplex flow cytometry (AID 1867;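 active = GFP response, as percent of the DMSO control, above the screen-wide mean plus 3 SD, about 139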;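 also: median GFP channel fluorescence of barcode-gated MEP2-GFP cells measured by flow cytometry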); settings: S. cerevisiae MEP2-GFP strain, 3 h, at 10 µM, stronger effect = higher value, 100% means same as DMSO wells
[3] = modulators of CIT2-GFP expression in yeast, primary screen, S. cerevisiae, GFP fusion, multiplex flow cytometry (AID 1870;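 active = percent response above a set limit, the screen-wide mean plus 3 SD, cut at about 130% in these data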;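 also: barcoded CIT2-GFP strain pooled with four other GFP strains with rapamycin as positive control; median GFP fluorescence per well over plate mean of DMSO wells so 100% = DMSO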); settings: 3 h, at 10 µM, stronger effect = higher value
[4] = modulators of LAP4-GFP expression in yeast, primary screen, S. cerevisiae, multiplex flow cytometry (AID 1873;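 active = GFP signal, as percent of the solvent control, above the screen mean plus 3 SD, about 149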); settings: 3 h, at 10 µM, stronger effect = higher value
[5] = modulators of AGP1-GFP expression in yeast TOR pathway, primary screen, cell-based, multiplex flow cytometry, S. cerevisiae (AID 1887;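 active = GFP signal above the screen-wide mean plus 3 SD, that is over about 124.5% of the solvent control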;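 also: AGP1-GFP fusion strain of S. cerevisiae within a five-strain barcoded multiplex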); settings: 3 h, at 10 µM, stronger effect = higher value
[6] = RPL19A-GFP modulators, yeast TOR pathway, confirmation, cell-based, S. cerevisiae, flow cytometry, cherry picks, mother/daughter gates (AID 2270;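 active = GFP response below 50% of the DMSO control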); settings: S. cerevisiae RPL19A-GFP strain, 3 h, at 10 µM, stronger effect = lower value, 100 = same GFP as DMSO wells
[7] = LAP4-GFP expression modulators in yeast, confirmation, cell-based, cherry picks, flow cytometry, mother/daughter gates (AID 2271;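 active = GFP response above 150% of the DMSO control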;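 also: ratio of sample to DMSO plate mean so 100% equals DMSO level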); settings: S. cerevisiae LAP4-GFP strain, 3 h, at 10 µM, stronger effect = higher value, 100 means same as DMSO control
[8] = modulators of MEP2-GFP levels in yeast, confirmation, S. cerevisiae, flow cytometry GFP, cherry picks (AID 2272;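 active = GFP response above 150% of the DMSO control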;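 also: ratio of well signal to plate DMSO mean so 100% equals DMSO level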); settings: S. cerevisiae MEP2-GFP strain, 3 h, at 10 µM, stronger effect = higher value
[9] = modulators of CIT2-GFP expression in yeast, confirmation, S. cerevisiae, GFP fusion, cherry picks, mother/daughter gates (AID 2274;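 active = GFP response above 150% of the DMSO level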); settings: S. cerevisiae CIT2-GFP strain, flow cytometry, 3 h, at 10 µM, stronger effect = higher value
[10] = inhibitors of CD8+ T cell-vesicle binding, pilot screen, LFA-1/ICAM-1 modulator project, MLPCN validation set, flow cytometry (AID 2523;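 active = response below a set limit, under 55% cells CD8-positive and vesicle-bound, and CD8 cells' 90th-percentile brightness under 279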;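 as to vesicle binding response: mean PE anti-B7-1 fluorescence of CD8+ cells relative to row control; 100% = QL9-loaded vesicles with DMSO vehicle in the same plate row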); settings: 2C mouse CD8+ T cells, at 7 µM, stronger effect = lower value; double positive events: measured here: CD8+/vesicle+ event percentage
[11] = target: Integrin beta-1 (Homo sapiens) + Integrin alpha-4 (Homo sapiens) (UniProt P13612+P05556); experiment: inhibition of HUTS-21 binding to VLA-4, pilot screen, VLA-4 allosteric modulator project, U937 cells, HUTS-21 mAb, flow cytometry, validation set (AID 2674;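 active = inhibition above 50%, about 3 SD of the validation set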;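 also: antibody binding induced by the VLA-4 ligand LDV present at three times its Kd; 0% = LDV ligand with antibody and no compound and 100% = antibody without LDV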); settings: HUTS-21 LIBS mAb binding, at 6.7 µM, stronger effect = higher value, binding induced by LDV ligand
[12] = superoxide lowering in aged yeast cells, pilot screen, validation compound set (AID 2706;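 active = superoxide response below 65% of plate, a cut near 3 SD across the whole screen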;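 also: yeast exposed to compound for one week at 30 degrees C before staining; 100% = mean of all compound wells on the same plate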); settings: S. cerevisiae aging, superoxide DHE fluorescence; at 10 µM; stronger effect = lower value
[13] = target: Beta-adrenergic receptor kinase 1 (Homo sapiens) (UniProt P25098); experiment: GRK2 binders displacing RNA aptamer, biochemical, validation, human GRK2, bead flow cytometry (AID 488806;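 active = aptamer binding inhibition above 30%, about 3 SD of noise from non-fluorescent compounds; inactive = inhibition at or below 30%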); settings: bead-bound GRK2, FAM-aptamer displacement, at 10 µM, stronger effect = higher value
[14] = target: Beta-2 adrenergic receptor (Homo sapiens) (UniProt P07550); experiment: beta2AR agonists driving receptor internalization, pilot screen, cell-based, FAP fluorogen, flow cytometry, validation set (AID 504459;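 active = percent response above 42, roughly 3 SD of non-fluorescent test compounds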;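 also: agonist-driven loss of surface beta2AR via internalization measured by FAP dye flow cytometry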); settings: Am2.2-beta2AR cells, FAP surface receptor flow cytometry; at 10 µM; stronger effect = higher value
[15] = target: AP-2 complex subunit beta (Homo sapiens) (UniProt P63010); experiment: inhibitors of arrestin peptide binding to AP2, pilot screen, biochemical, validation set, GST-AP2 beads, flow cytometry (AID 504541;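 active = inhibition above 54%, about 3 SD of non-fluorescent compounds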;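 also: AP2 carries R879A mutation and is captured from E. coli lysate; bead-bound FITC arrestin peptide fluorescence measuring arrestin peptide binding to AP2; 0% = DMSO wells and 100% = excess unlabeled arrestin peptide control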); settings: FITC arrestin peptide, at 10 µM, stronger effect = higher value, AP2 beta2 appendage fragment, R879A mutant
[16] = yeast V-ATPase proton transport modulators, S. cerevisiae, pHLuorin, HTS validation (AID 504600; in the data active = response above about 15%;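 also: plate controls were DMSO for no effect and reference compound for full effect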); settings: S. cerevisiae pHLuorin cytosolic pH, at 10 µM, stronger effect = higher value
[17] = system: anti-desmoglein-3 scFv antibody binding to human DSG3; experiment: inhibitors of anti-DSG3 scFv binding to DSG3, pilot screen, biochemical, validation compound set, bead-based, flow cytometry (AID 588368;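 active = binding below the plate cutoff, the plate median minus 3 SD, with a reading above zero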;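 also: signal is the median channel fluorescence of bead-bound GFP antibody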); settings: Protein G beads, DSG3-Fc, scFv-GFP binding, at 10 µM, stronger effect = lower value
[18] = inhibitors of fungal efflux pumps CDR1, CDR2, MDR1, pilot screen, validation compound set, multiplex, phenotypic (AID 588506;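 active = efflux inhibition above 0.42, the validation set average plus 4 SD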;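 also: Nile Red retained in cells so higher fluorescence means more efflux inhibition; 0 = negative control wells and 1 = enniatin B 25 µM full block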); settings: S. cerevisiae pump-expressing triplex, Nile Red efflux flow cytometry; at 10 µM; stronger effect = higher value; the pumps come from Candida albicans
[19] = target: ATP-binding cassette sub-family B member 6 (Homo sapiens) (UniProt Q9NP58); experiment: ABCB6 transporter inhibitors, pilot screen, K562-ABCB6 cells, flow cytometry, validation set (AID 588550;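 active = inhibition above the screen-wide mean plus 3 SD, about 51%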;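 also: 0% = DMSO wells and 100% = benzethonium chloride 70 µM positive control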); settings: K562-ABCB6 porphyrin accumulation, 1 h, at 10 µM, stronger effect = higher value
[20] = promoters of myeloid differentiation in arrested cells, primary screen, cell-based, GFP/MAC1 double positive, flow cytometry, validation set (AID 588685); settings: ER-HoxA9 marrow cells, stronger effect = higher value, normalized: vehicle 0, fulvestrant 100;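 also: compound exposure lasts four days before antibody staining and flow analysis; 0% = DMSO wells and 100% = 5 µM fulvestrant positive control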
[21] = measured here: daughter cell gate
[22] = measured here: mother cell gate
[23] = measured here: daughter cell gate response
[24] = measured here: mother cell gate response

Integrin beta-1 (Homo sapiens) + Integrin alpha-4 (Homo sapiens), sequence (P05556 whole entry, looked up): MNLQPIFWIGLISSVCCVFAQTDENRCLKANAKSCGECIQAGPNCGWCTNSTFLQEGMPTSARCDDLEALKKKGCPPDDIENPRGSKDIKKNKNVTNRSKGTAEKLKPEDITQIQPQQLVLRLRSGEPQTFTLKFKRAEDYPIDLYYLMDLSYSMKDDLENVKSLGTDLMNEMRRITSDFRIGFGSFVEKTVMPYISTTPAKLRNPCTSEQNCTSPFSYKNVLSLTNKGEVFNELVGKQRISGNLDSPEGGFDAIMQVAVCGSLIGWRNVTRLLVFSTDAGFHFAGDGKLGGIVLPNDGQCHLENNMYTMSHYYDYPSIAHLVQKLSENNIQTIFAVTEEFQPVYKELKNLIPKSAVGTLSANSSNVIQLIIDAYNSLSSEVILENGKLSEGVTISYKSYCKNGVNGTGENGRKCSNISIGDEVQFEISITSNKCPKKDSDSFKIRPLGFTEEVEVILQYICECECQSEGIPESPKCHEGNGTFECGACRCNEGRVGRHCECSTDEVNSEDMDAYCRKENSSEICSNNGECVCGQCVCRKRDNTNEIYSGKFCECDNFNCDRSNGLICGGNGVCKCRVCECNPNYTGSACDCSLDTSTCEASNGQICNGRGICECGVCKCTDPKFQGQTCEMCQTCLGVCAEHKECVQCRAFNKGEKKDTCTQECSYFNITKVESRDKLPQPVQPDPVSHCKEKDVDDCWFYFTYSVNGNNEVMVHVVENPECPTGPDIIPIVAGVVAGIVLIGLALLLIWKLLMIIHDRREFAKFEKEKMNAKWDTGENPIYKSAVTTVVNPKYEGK
Integrin beta-1 (Homo sapiens) + Integrin alpha-4 (Homo sapiens), sequence (P13612 whole entry, looked up): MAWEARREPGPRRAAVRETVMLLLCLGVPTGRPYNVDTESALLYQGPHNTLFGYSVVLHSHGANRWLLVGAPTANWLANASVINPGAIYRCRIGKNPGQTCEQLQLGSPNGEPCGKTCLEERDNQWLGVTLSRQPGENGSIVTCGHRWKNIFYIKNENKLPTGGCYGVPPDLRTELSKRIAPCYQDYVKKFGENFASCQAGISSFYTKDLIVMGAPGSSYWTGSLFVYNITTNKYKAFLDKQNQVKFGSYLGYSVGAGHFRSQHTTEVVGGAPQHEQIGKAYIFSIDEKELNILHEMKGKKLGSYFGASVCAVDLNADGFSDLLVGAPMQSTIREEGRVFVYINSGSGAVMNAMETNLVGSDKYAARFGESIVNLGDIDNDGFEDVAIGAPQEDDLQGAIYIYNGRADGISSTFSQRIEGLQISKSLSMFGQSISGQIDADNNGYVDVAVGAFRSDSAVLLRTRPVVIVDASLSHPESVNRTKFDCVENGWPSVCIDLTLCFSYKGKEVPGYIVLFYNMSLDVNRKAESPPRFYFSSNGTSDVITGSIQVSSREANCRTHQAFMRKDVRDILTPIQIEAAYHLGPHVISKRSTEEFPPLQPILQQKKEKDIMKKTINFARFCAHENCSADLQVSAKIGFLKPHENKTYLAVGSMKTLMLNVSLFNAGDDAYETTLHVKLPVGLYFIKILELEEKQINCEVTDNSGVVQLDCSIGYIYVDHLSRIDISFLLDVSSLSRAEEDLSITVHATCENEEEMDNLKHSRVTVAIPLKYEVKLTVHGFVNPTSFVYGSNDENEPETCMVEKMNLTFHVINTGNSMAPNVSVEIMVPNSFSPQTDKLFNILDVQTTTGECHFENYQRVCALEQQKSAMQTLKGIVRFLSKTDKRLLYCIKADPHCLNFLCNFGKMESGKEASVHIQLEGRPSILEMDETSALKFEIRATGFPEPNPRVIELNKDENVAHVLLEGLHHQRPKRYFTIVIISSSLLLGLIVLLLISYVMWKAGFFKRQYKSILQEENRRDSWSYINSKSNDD
Beta-adrenergic receptor kinase 1 (Homo sapiens), sequence (P25098 whole entry, looked up): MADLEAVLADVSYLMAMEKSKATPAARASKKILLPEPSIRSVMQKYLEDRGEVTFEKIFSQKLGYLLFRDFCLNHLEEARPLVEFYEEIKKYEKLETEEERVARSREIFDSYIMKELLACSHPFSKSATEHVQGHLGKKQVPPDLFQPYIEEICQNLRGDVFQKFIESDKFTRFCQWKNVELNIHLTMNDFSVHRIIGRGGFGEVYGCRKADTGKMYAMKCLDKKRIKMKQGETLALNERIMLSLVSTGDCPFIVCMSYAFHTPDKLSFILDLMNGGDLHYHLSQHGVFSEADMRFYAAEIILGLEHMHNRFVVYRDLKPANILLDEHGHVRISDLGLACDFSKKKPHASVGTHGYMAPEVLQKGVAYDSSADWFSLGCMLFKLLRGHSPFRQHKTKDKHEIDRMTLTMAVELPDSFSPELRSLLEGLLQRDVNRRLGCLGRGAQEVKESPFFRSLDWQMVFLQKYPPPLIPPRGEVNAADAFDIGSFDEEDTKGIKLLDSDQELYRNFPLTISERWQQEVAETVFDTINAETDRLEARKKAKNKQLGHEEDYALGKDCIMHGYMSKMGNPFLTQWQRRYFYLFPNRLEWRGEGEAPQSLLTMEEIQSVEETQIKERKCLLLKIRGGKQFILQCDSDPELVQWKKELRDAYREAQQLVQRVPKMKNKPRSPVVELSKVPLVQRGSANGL
ATP-binding cassette sub-family B member 6 (Homo sapiens), sequence (Q9NP58 whole entry, looked up): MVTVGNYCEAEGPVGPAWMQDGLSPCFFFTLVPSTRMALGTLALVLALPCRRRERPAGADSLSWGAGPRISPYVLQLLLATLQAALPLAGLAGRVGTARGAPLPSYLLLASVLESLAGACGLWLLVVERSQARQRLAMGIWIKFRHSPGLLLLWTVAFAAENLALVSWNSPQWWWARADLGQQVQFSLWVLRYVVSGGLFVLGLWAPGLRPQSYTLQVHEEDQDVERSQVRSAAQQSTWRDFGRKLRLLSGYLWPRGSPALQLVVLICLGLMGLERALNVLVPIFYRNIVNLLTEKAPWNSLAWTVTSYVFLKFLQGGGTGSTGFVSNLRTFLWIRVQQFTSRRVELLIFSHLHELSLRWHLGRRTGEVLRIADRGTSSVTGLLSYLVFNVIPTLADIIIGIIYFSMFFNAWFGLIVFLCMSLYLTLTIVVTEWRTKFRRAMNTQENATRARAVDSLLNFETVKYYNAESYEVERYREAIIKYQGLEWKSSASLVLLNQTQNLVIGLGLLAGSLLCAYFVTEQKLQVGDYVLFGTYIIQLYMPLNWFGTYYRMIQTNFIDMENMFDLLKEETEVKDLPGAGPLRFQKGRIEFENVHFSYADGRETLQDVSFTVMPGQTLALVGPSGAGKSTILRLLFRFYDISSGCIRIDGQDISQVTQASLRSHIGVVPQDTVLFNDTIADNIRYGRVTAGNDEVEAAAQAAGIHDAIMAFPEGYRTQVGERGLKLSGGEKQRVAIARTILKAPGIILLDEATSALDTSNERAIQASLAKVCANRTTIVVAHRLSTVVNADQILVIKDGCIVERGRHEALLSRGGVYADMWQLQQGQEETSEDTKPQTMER
AP-2 complex subunit beta (Homo sapiens), sequence (P63010 whole entry, looked up, the tested form may be a part, one chain of several): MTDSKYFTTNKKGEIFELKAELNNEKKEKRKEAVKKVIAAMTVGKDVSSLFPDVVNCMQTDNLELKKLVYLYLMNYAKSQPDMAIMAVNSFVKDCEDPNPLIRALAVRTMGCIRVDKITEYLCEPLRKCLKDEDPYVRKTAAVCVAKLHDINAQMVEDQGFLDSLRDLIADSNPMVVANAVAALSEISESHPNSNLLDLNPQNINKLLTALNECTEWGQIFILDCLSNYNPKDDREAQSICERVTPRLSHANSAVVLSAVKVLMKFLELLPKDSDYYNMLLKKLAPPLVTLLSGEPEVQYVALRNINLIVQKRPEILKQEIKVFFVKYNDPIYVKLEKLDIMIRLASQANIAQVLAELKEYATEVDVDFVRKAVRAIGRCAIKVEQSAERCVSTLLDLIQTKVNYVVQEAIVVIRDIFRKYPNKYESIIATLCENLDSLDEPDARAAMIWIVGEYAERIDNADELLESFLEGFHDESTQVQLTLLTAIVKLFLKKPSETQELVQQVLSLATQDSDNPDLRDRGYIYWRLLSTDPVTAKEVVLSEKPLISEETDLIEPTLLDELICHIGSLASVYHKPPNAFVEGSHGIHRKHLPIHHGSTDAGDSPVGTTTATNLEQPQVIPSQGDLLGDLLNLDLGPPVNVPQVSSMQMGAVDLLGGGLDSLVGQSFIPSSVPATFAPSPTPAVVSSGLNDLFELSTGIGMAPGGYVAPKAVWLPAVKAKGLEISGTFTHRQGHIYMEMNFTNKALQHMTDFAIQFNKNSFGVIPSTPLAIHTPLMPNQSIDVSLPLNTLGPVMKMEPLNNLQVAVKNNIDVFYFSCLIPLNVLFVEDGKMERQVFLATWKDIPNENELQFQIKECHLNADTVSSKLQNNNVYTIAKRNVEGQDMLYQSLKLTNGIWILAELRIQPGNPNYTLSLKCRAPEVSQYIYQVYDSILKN
Beta-2 adrenergic receptor (Homo sapiens), sequence (P07550 whole entry, looked up): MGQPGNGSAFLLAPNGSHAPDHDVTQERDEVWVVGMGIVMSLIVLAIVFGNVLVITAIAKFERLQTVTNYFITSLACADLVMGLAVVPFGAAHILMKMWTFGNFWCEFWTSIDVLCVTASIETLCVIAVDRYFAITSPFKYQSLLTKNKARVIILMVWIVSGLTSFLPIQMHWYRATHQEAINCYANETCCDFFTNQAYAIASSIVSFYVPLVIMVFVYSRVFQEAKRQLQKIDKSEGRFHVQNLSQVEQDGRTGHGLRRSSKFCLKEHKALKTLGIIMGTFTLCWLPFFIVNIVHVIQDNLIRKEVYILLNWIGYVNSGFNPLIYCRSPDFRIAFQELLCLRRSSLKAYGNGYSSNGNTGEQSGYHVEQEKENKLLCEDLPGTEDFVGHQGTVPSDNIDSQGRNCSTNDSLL

c1cnc2c(c1)ccc1cccnc12
107%: GFP response, % of DMSO [9, 22]
active: GFP response vs DMSO [4] 174%
117%: GFP response relative to DMSO [7, 24] | GFP response, % of DMSO [9, 21]
100%: GFP response vs DMSO [6, 21] | GFP response vs DMSO [6, 22]
116%: GFP response relative to DMSO [7, 23]
59.5%: double positive events [10]
inactive: percent of DMSO control GFP [1] 98.9% | GFP response vs DMSO [2] 107% | percent response of DMSO control [3] 96.4% | GFP response, % of DMSO [5] 117% | GFP response vs DMSO [6] 101% | GFP response relative to DMSO [7] 116% | GFP response vs DMSO [8] 112% | GFP response, % of DMSO [9] 111% | vesicle binding response [10] 192% | inhibition [11] 19.3% | superoxide response (% of plate) [12] 77.1% | aptamer binding inhibition [13] 8% | response [14] -45.4% | inhibition [15] 10.3% | response [16] 9.34% | binding (% of control) [17] 105% | efflux inhibition (fraction of control) [18] -0.13 | inhibition [19] 4% | differentiation response [20] -0.06%

CC(=O)CSc1ncnc2c1cnn2-c1ccccc1
57.9%: double positive events [10]
101%: GFP response relative to DMSO [7, 23]
92%: GFP response, % of DMSO [9, 21]
100%: GFP response vs DMSO [6, 22]
97.6%: GFP response vs DMSO [6, 21]
106%: GFP response relative to DMSO [7, 24]
inactive: percent of DMSO control GFP [1] 90.6% | GFP response vs DMSO [2] 116% | percent response of DMSO control [3] 92.6% | GFP response vs DMSO [4] 77.6% | GFP response, % of DMSO [5] 87.3% | GFP response vs DMSO [6] 100% | GFP response relative to DMSO [7] 106% | GFP response vs DMSO [8] 99% | GFP response, % of DMSO [9] 93% | vesicle binding response [10] 221% | inhibition [11] 10.3% | superoxide response (% of plate) [12] 85.6% | aptamer binding inhibition [13] 1% | response [14] 6.9% | inhibition [15] 14.5% | response [16] -1.56% | binding (% of control) [17] 105% | efflux inhibition (fraction of control) [18] 0.09 | inhibition [19] 7% | differentiation response [20] 6.55%
91.9%: GFP response, % of DMSO [9, 22]

CN1CCN2c3ccccc3Cc3ccccc3C2C1 (stereo not given)
94.8%: GFP response, % of DMSO [9, 21]
61.8%: double positive events [10]
101%: GFP response, % of DMSO [9, 22]
98.4%: GFP response vs DMSO [6, 21]
active: GFP response vs DMSO [2] 146%
inactive: percent of DMSO control GFP [1] 90.2% | percent response of DMSO control [3] 118% | GFP response vs DMSO [4] 94.6% | GFP response, % of DMSO [5] 107% | GFP response vs DMSO [6] 99.3% | GFP response relative to DMSO [7] 95% | GFP response vs DMSO [8] 100% | GFP response, % of DMSO [9] 99.1% | vesicle binding response [10] 183% | inhibition [11] 8.4% | superoxide response (% of plate) [12] 99.6% | aptamer binding inhibition [13] 2% | response [14] 4.6% | inhibition [15] 36.1% | response [16] -3.99% | binding (% of control) [17] 95.6% | efflux inhibition (fraction of control) [18] -0.13 | inhibition [19] 3% | differentiation response [20] -0.82%
100%: GFP response vs DMSO [6, 22]
97.2%: GFP response relative to DMSO [7, 23] | GFP response relative to DMSO [7, 24]

O=c1[nH]cc(F)c(=O)[nH]1
93%: GFP response relative to DMSO [7, 24]
85.4%: GFP response vs DMSO [6, 22]
52.4%: double positive events [10]
88.8%: GFP response relative to DMSO [7, 23]
89.8%: GFP response, % of DMSO [9, 22]
87.3%: GFP response, % of DMSO [9, 21]
82.3%: GFP response vs DMSO [6, 21]
active: percent response of DMSO control [3] 127%
inactive: percent of DMSO control GFP [1] 90.9% | GFP response vs DMSO [2] 119% | GFP response vs DMSO [4] 77% | GFP response, % of DMSO [5] 104% | GFP response vs DMSO [6] 83.5% | GFP response relative to DMSO [7] 90% | GFP response vs DMSO [8] 101% | GFP response, % of DMSO [9] 88.5% | vesicle binding response [10] 223% | inhibition [11] -45% | superoxide response (% of plate) [12] 100% | aptamer binding inhibition [13] -3% | response [14] -17.5% | inhibition [15] -8.2% | response [16] 1.44% | binding (% of control) [17] 104% | efflux inhibition (fraction of control) [18] -0.06 | inhibition [19] 9% | differentiation response [20] -5.73%

Cc1ccc2[nH]c3c(c2c1)CCNC3=O
114%: GFP response, % of DMSO [9, 22]
106%: GFP response, % of DMSO [9, 21]
92.5%: GFP response relative to DMSO [7, 23]
103%: GFP response vs DMSO [6, 22]
100%: GFP response vs DMSO [6, 21]
57.6%: double positive events [10]
inactive: percent of DMSO control GFP [1] 99.1% | GFP response vs DMSO [2] 95.9% | percent response of DMSO control [3] 104% | GFP response vs DMSO [4] 91.3% | GFP response, % of DMSO [5] 98.7% | GFP response vs DMSO [6] 101% | GFP response relative to DMSO [7] 91.4% | GFP response vs DMSO [8] 100% | GFP response, % of DMSO [9] 111% | vesicle binding response [10] 187% | inhibition [11] 7.22% | superoxide response (% of plate) [12] 95% | aptamer binding inhibition [13] -2% | inhibition [15] -5.6% | response [16] -10.4% | binding (% of control) [17] 100% | efflux inhibition (fraction of control) [18] -0.2 | inhibition [19] 7% | differentiation response [20] -6.66%
94.2%: GFP response relative to DMSO [7, 24]

O=[N+]([O-])c1ccc(O)c2ncccc12
inactive: percent of DMSO control GFP [1] 99.7% | GFP response vs DMSO [2] 122% | percent response of DMSO control [3] 81.5% | GFP response vs DMSO [6] 104% | GFP response vs DMSO [8] 120% | GFP response, % of DMSO [9] 138% | vesicle binding response [10] 159% | inhibition [11] -1.12% | aptamer binding inhibition [13] 0% | response [14] -20% | inhibition [15] -6.92% | binding (% of control) [17] 83.2% | efflux inhibition (fraction of control) [18] -0.13 | inhibition [19] 1% | differentiation response [20] -3.02%
active: GFP response vs DMSO [4] 375% | GFP response, % of DMSO [5] 152% | GFP response relative to DMSO [7] 274% | superoxide response (% of plate) [12] 56.6% | response [16] 65.3%
121%: GFP response, % of DMSO [9, 21]
99.2%: GFP response vs DMSO [6, 22]
245%: GFP response relative to DMSO [7, 24]
126%: GFP response, % of DMSO [9, 22]
59.9%: double positive events [10]
99.8%: GFP response vs DMSO [6, 21]
